High-throughput results from PubChem.
Compounds with a hit are over-represented: about 3.6% of the library has one in this group of screens.
HTT-AS promoter – HTT-AS promoter activation; HEK293 HTT-AS promoter firefly luciferase reporter, 24 h; response scale: percent change from vehicle, -100% = no light; 0.24% of 48,000 active; Potency, µM (titrated, usually from 57.5 µM), for the others: at the highest dose activity change, positive = activation, usual class: activators; AID 1508624; further: potency means the concentration at half of the fitted maximal effect; nearly all actives have a fitted effect of over 55% in size
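HEK293 Fluc reporter, 2,500 cells/well, 24 h pre-culture; cpds up to 57.5 uM final, 24 h 37 degrees C; Dual-Glo, 10 min RT; normalized vehicle = 0%, zero RLU = -100%.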
HTT prom inh – inhibits huntingtin promoter activity | HEK293 HTT promoter firefly luciferase reporter, 24 h | Potency, µM (titrated, usually from 57.5 µM), inactives show at the top dose activity change, negative = inhibition, most hits filed as inhibitors | 0.93% of 48,000 active; further: potency means the concentration at half of the fitted maximal effect; nearly all actives have a fitted effect of over 50% in size
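HEK293 cells carrying firefly luciferase reporters were seeded at 2,500 per well in Opti-MEM and cultured for 24 h. They were then treated with compounds at up to 57.5 uM final for 24 h at 37 degrees C before Dual-Glo luminescence readout.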
S16 viability – cytotoxicity in S16 Pmp22-F2sN Schwann cells; S16 Pmp22-F2sN Schwann cells viability, CellTiter-Glo, 24 h; Potency, µM (highest dose often 57.5 µM), for the others: top-dose activity change, negative = cytotoxicity, actives largely listed as cytotoxic; 0.48% of 43,000 active; further: potency means the concentration at half of the fitted maximal effect; on the % scale 0 is the no-effect control and ±100 the full control effect; nearly all actives have a fitted effect of over 65% in size
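Used to flag compounds lowering reporter output through toxicity, this quantitative HTS measures ATP-based CellTiter-Glo luminescence in S16 Pmp22-F2sN Schwann cells after 24 h compound exposure at 37C.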
mTORC1 inh – inhibitors of mTORC1 signaling in Tsc2-/- p53-/- MEF cells | Potency, µM (titrated, usually from 38.3 µM), without a hit: at the highest dose activity change, negative = inhibition, most hits filed as inhibitors | Tsc2-/- p53-/- MEF, phospho-rpS6 immunofluorescence/PI, 24 h | 0.78% of 44,000 active | AID 493208;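 further: potency means the concentration at half of the fitted maximal effect; plate controls were DMSO for no effect and rapamycin for full effect; nearly all actives have a fitted effect of over 50% in size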
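Immunofluorescence of rpS6 phosphorylation in Tsc2-/-, p53-/- MEFs after 24 h compound exposure, normalized to propidium iodide signal. Activity is expressed as % positive cells, thresholded with 7.5 nM rapamycin.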
PMP22 txn prim – modulates PMP22 transcription in S16 Schwann cells; S16 Pmp22-F2sN Schwann cells (luciferase reporters placed in the Pmp22 gene), FLuc/NLuc coincidence luminescence, 24 h; Potency, µM (highest dose often 57.5 µM), without a hit: top-dose activity change, negative = inhibition, hits mostly inhibitors; 2% of 43,000 active; active means clear falling dose curves in both reporters; inconclusive means both reporters move, but less clearly or upward; inactive means either reporter flat; the % is the NLuc reporter signal; further: potency means the concentration at half of the fitted maximal effect; on the % scale 0 is the no-effect control and ±100 the full control effect
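qHTS, 1536-well. Cells seeded, compounds added by pin tool, 24 h 37C. Nano-Glo reagent 1 (lysis/FLuc), 10 min RT, read; Stop&Glo, 10 min RT, read NLuc.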
OvCa metastasis – blocks SKOV3ip1 adhesion and invasion in omental model; SKOV3ip1-GFP adhesion/invasion on 3D omental model, fluorescence; Potency, µM (highest dose often 45.8 µM), inactives show at the top dose activity change, negative = inhibition, actives largely listed as inhibitors; 0.1% of 46,000 active;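 further: potency means the concentration at half of the fitted maximal effect; plate controls were DMSO wells for no effect and tomatine positive control wells for full effect; nearly all actives have a fitted effect of over 65% in size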
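qHTS, 4-pt dose (0.36-46 umol/L); SKOV3ip1-GFP, 1,200 cells/well, no FBS; primary omental fibroblast/mesothelial co-culture 48 h pre-grown; 2 h RT + 16 h 37 C; PBS wash, 4% PFA; GFP count 488/509 nm.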
NLuc saturating – NanoLuc enzyme inhibition artifact for PMP22 screen; shares compounds with PMP22 txn prim; Secreted NLuc enzyme (filtered S16 cell medium), Nano-Glo luminescence; 4% of 690 active; Potency, µM (top dose mostly 57.5 µM), inactives show at the top dose activity change, negative = inhibition, usual class: inhibitors; further: potency means the concentration at half of the fitted maximal effect; on the % scale 0 is the no-effect control and ±100 the full control effect
NLuc Km ctr – inhibits NanoLuc under Km conditions, PMP22 counter-screen | shares compounds with PMP22 txn prim | secreted NLuc enzyme, coelenterazine luminescence, Km conditions | Potency, µM (doses to about 57.5 µM), for inactives: at the top dose activity change, negative = inhibition, hits mostly inhibitors | 5% of 690 active | AID 1508639; further: potency means the concentration at half of the fitted maximal effect; on the % scale 0 is the no-effect control and ±100 the full control effect
FLuc ctr PMP22 – counter-screen for PMP22 expression modulators: firefly luciferase inhibition. AID 1508640. shares compounds with PMP22 txn prim. Potency, µM (top dose mostly 57.5 µM), inactives show at the highest dose activity, negative = inhibition, actives largely listed as inhibitors. purified P. pyralis FLuc, luminescence, 10 min. 690 tested, under 10 active; further: % of control where 0% means no effect
Target sequence (P08659 whole entry, looked up): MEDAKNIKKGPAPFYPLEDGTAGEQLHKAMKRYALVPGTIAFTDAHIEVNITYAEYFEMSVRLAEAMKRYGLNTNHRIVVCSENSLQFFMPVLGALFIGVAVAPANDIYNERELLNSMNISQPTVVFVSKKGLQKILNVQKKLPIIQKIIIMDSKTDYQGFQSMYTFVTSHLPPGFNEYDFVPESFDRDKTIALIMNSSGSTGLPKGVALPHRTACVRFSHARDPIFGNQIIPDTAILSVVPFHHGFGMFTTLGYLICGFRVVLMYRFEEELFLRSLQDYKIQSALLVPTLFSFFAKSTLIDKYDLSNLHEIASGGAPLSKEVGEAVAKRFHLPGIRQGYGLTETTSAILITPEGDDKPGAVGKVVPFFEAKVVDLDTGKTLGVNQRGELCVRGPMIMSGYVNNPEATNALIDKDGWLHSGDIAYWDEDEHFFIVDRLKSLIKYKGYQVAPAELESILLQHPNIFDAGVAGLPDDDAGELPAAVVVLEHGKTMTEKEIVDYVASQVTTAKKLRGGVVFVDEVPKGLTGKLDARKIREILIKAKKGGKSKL
S16 viab conf – S16 Schwann cell cytotoxicity, confirmatory; Potency, µM (highest dose often 57.5 µM), inactives show at the highest dose activity change, negative = viability loss, most hits filed as cytotoxic; shares compounds with PMP22 txn prim; 7% of 690 active; S16 Schwann cells viability, CellTiter-Glo ATP luminescence, 24 h; AID 1508641; further: potency means the concentration at half of the fitted maximal effect; on the % scale 0 is the no-effect control and ±100 the full control effect
PMP22 txn cnf – confirmation of modulators of PMP22 gene transcription in S16 cells; shares compounds with PMP22 txn prim; AID 1508646; S16 Schwann cells Pmp22-F2sN, dual luciferase, 24 h; Potency, µM (highest dose often 57.5 µM), for the others: at the highest dose activity change, negative = inhibition, hits mostly inhibitors; 22% of 690 active; active means clear falling dose curves in both reporters; inconclusive means both reporters move, but less clearly or upward; inactive means either reporter flat; the % is the FLuc reporter signal; further: potency means the concentration at half of the fitted maximal effect
* hit, by the source's call; i = inactive; ? = inconclusive; . = no result shown; [ ] = dose if it differs, or a comment. Unless noted, the call rests on the fitted dose curve; in most records, active means well fitted curve in the direction sought with a large enough effect; inconclusive means small, poorly fitted or top-dose-only effect, or another doubt; inactive means no such curve, though single readings can be large; an effect the other way counts as inactive or inconclusive.

SMILES	HTT-AS promoter	HTT prom inh	S16 viability	mTORC1 inh	PMP22 txn prim	OvCa metastasis	NLuc saturating	NLuc Km ctr	FLuc ctr PMP22	S16 viab conf	PMP22 txn cnf
Cc1ccc(Cl)cc1N1CCN(C(=O)c2ccc(C)c(-n3c(C)nc4cccnc43)c2)CC1	-52.2%	?	?	-3.0%	18.9µM*	5.4%	21.7µM*	19.3µM*	6.6%	-14.3%	?
COc1ccccc1NC(=O)c1nc(SCc2ccc(F)cc2)ncc1Cl	-2.6%	-6.6%	11.1%	0.0%	-26.7%	-6.2%	.	.	.	.	.
Cc1cccc(N2CCN(S(=O)(=O)c3ccc4c(c3)CCCN4C(=O)C3CCC3)CC2)c1C	-16.2%	?	-19.1%	-10.5%	16µM*	-4.5%	-8.5%	3.5%	9.0%	-16.1%	?
Cn1cc(-c2cnn3c(N)c(Br)c([C@H]4CCCNC4)nc23)cn1	-31.0%	?	.	.	.	17.9%	.	.	.	.	.
S=C(NCc1ccc2c(c1)OCO2)N1CCN(c2ncnc3c2oc2ccccc23)CC1	-16.3%[116 µM]	?	.	.	.	-8.9%[92.2 µM]	.	.	.	.	.
CCOc1ccc(S(=O)(=O)Nc2ccc3oc(C)c(C(=O)OC(C)C)c3c2)cc1	-7.0%	?	-3.5%	-22.9%	?	-2.8%	.	.	.	.	.
COc1cccc(NC(=O)N(Cc2c[nH]c3ccccc23)C2CCCCCC2)c1	-13.0%	-2.7%	-26.3%	-11.9%	20µM*	0.5%	15.3µM*	?	1.5%	14.4%	?
CN(C)S(=O)(=O)c1ccc2c(c1)C(=Cc1cc3c([nH]1)CCCC3)C(=O)N2	-37.0%	?	.	.	.	25.9%	.	.	.	.	.
CCc1ccc(CNc2ncc(-c3cccc(OC)c3)n2C)cc1	-37.5%	-28.8%	?	13.1µM*	?	5.62µM*	-8.5%	-6.6%	-10.3%	?	?
CC[C@H]1OC(=O)[C@H](C)[C@@H](O[C@H]2C[C@@](C)(OC)[C@@H](O)[C@H](C)O2)[C@H](C)[C@@H](O[C@@H]2O[C@H](C)C[C@H](N(C)C)[C@@H]2O)[C@](C)(O)C[C@@H](C)CN(C)[C@H](C)[C@@H](O)[C@]1(C)O	-7.8%	-2.5%	.	.	.	0.4%	.	.	.	.	.
Cc1ccc(C)c(Nc2nn3c(=O)c4ccc(C(=O)NCCc5ccccc5)cc4nc3s2)c1	-3.0%	7.6%	16.8%	1.4%	13.3µM*	i	?	-1.7%	-0.9%	19.3µM*	10.9µM*
Cc1ccc(Cl)cc1NC(=O)CN1C(=O)c2cccc3cccc1c23	-22.3%	-7.6%	9.5%	-5.4%	?	4.7%	.	.	.	.	.
CCS(=O)(=O)c1cccc(-c2cc(C(=O)NC3CCN(C)CC3)c(C)c3[nH]c4ncc(C)cc4c23)c1	-37.5%	?	.	.	.	?	.	.	.	.	.
CCCOc1cccc(C(=O)Nc2cccc(NC(=O)c3ccc(Cl)cc3Cl)c2)c1	-1.5%	-21.9%	?	9.8%	-9.7%	-6.8%	.	.	.	.	.
Cc1ncc(CO)c2c1Oc1nc(-c3ccccc3)nc(SCC(=O)N3CCCCC3)c1C2	-1.7%	-2.1%	0.8%	-1.6%	11.9µM*	6.7%	-5.0%	1.3%	2.3%	?	?
O=C(NCCCN1CCN(c2ccccc2)CC1)c1ccc2nc(CCc3ccccc3)oc2c1	-22.5%	?	?	0.1%	18.9µM*	?	-15.0%	-5.5%	-5.7%	-26.4%	?
CCCc1nnc(NC(=O)c2nc(S(=O)(=O)Cc3ccc(C)cc3)ncc2Cl)s1	-30.4%	-31.2%	?	-18.0%	?	?	.	.	.	.	.
COCCNc1nc2c(c(=O)n(C)c(=O)n2C)n1Cc1c(F)cccc1Cl	-29.9%	?	?	-1.1%	12.6µM*	6.5%	1.1%	-2.1%	3.6%	10.6%	-9.1%
Cc1[nH]c2ccccc2c1C1(O)C(=O)N(Cc2ccccc2)c2ccc(Cl)cc21 (configuration not stated)	-23.1%	?	9.5%	?	16.3µM*	-16.3%	-13.9%	?	3.7%	?	?
COCCN1Cc2cccc(C(=O)Nc3ccc(Cl)cc3Cl)c2C1=O	-21.6%	-12.7%	-26.3%	-8.6%	18.9µM*	i	?	?	-8.4%	8.3%	-44.2%
CCc1ccc(-n2c(=O)c3sc4ccccc4c3n(CC(=O)NCc3ccccc3)c2=O)cc1	-7.4%	2.1%	4.4%	-3.8%	?	22.5%	.	.	.	.	.
COc1ccc(CNC(=O)c2ccc3c(c2)N=C(C)c2c(C)ccc(C)c2S3)cc1	-45.0%	?	14.5%	1.0%	?	-1.3%	.	.	.	.	.
Cc1cc(C)c(S(=O)(=O)NCC(c2ccco2)S(=O)(=O)c2ccccc2)c(C)c1 (configuration not stated)	-22.0%	-24.7%	-10.3%	-5.4%	-26.0%	-14.3%	.	.	.	.	.
Nc1ccc(C(=O)c2cc3c(ccc4ccccc43)[nH]2)cc1	-25.7%	-17.2%	.	.	.	-10.1%	.	.	.	.	.
